Data: the supplement of paper PMC8183993
“And” between values parts separate entries of the source, which are not always exact repeats. Identical values can stand only once. Counter-ions that a name gives are not always drawn. ± gives the standard deviation of the averaged measurements. In all, about 3,100 compounds were measured (“mean cytoplasmic OPP incorporation (global translation) relative to DMSO”: median about 100, lowest 2% from about 56 on). This is one part of a sample in which the lowest values are shown more often than they occur.

system: U2OS; test: mean cytoplasmic OPP incorporation (global translation) relative to DMSO (% of DMSO); higher = more protein synthesis; conditions: 10 µM; 24 h
Description: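 Primary image-based screen in U2OS cells: compounds at 10 uM for 24 h, then a 1 h o-propargyl-puromycin (OPP) pulse, click labelling, and high-throughput microscopy. Mean cytoplasmic OPP intensity and nuclei count were normalised to DMSO wells within each plate (DMSO = 100) and averaged over triplicate plates.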

| Structure (SMILES) | mean cytoplasmic OPP incorporation |
| --- | --- |
| O=C(NCCCN1CCC2(CC1)OCc1ccccc12)[C@H]1CCCN1Cc1ccccc1 | 108 |
| CCCCC[C@H](O)/C=C/[C@@H]1[C@H]2C/C(=C/CCCC(=O)O)C[C@H]2C[C@H]1O [Carbacyclin] | 101 |
| Nc1nc(NCCc2ccc(O)cc2)nc2nc(-c3ccco3)nn12 | 99.2 |
| CN(C)Cc1c(C(=O)NCCOc2ccc(C(=O)NO)cc2)oc2ccccc12 | 56 |
| Cc1cc(C)c(N(Cc2ccccc2)S(=O)(=O)c2ccc(OCCNC(=O)c3cc4ccccc4o3)cc2)c(C(=O)NO)c1 | 103 |
| COc1cc(C(=O)NCc2ccc(OCCN(C)C)cc2)cc(OC)c1OC [Trimethobenzamide hydrochloride] | 102 |
| O=C(O)COc1ccc(OCCNC[C@H](O)COc2ccccc2)cc1 [ICI 215,001 hydrochloride] | 100 |
| CCCCn1c(=O)c2[nH]c(C34CC5CC(CC3C5)C4)nc2n(CCCO)c1=O | 117 |
| CCC(CC)[C@H](NC(C)=O)[C@@H]1[C@H](O)[C@@H](C(=O)O)C[C@H]1NC(=N)N [Peramivir  Trihydrate] | 99.4 |
| c1ccc2sc(N3CCN(Cc4ccc5c(c4)OCO5)CC3)nc2c1 [2-[1-(4-Piperonyl)piperazinyl]benzothiazole] | 105 |
| Cc1cc(/C=C/c2ccc3cc(N(C)C)ccc3[n+]2C)c(C)n1-c1ccccc1 [Pyrvinium pamoate] | 22 |
| CNCCCCOc1ccccc1Cc1ccccc1 [Bifemelane hydrochloride] | 107 |
| O=Cc1c2[nH]c3ccccc3c2cc2[nH]c3ccccc3c12 [6-Formylindolo [3,2-B] carbazole] | 92.9 |
| COc1ccc2[nH]cc(CCNC(C)=O)c2c1 [Melatonin] | 103 ± 4.6 |
| COc1ccc(OC)c(C(O)CNC(=O)CN)c1 (configuration not stated) [Midodrine hydrochloride] | 48.8 |
| COc1ccc(C(=O)NCc2ccc(OCCN(C)C)cc2)cc1OC [Itopride] | 89.3 |
| CC(C)[C@H](N)C(=O)N[C@H](C(=O)N[C@H](C(=O)O)C(C)C)C(C)C | 114 |
| O=C(/C=C/C#Cc1cccc(NS(=O)(=O)c2ccccc2)c1)NO [Oxamflatin] | 105 |
| COc1cccc2c1C(=O)c1c(O)c3c(c(O)c1C2=O)C[C@@](O)(C(=O)CO)C[C@@H]3O[C@H]1C[C@H](N)[C@H](O)[C@H](C)O1 [Doxorubicin hydrochloride] | 54.8 ± 17 |
| COc1cccc2c1C(=O)c1c(O)c3c(c(O)c1C2=O)C[C@@](O)(C(C)=O)C[C@@H]3O[C@H]1C[C@H](N)[C@H](O)[C@H](C)O1 [Daunorubicin hydrochloride] | 40.7 |
| COc1cccc2c1C(=O)c1c(O)c3c(c(O)c1C2=O)C[C@@](O)(C(=O)CO)C[C@@H]3O[C@H]1C[C@H](N)[C@H](O)[C@H](C)O1 [Doxorubicin (Adriamycin)] | 67.1 |

| Structure (SMILES) | mean cytoplasmic OPP incorporation |
| --- | --- |
| COc1cccc2c1C(=O)c1c(O)c3c(c(O)c1C2=O)C[C@@](O)(C(=O)CO)C[C@@H]3O[C@H]1C[C@H](N)[C@H](O[C@@H]2CCCCO2)[C@H](C)O1 [Pirarubicin] | 59.9 |
| COc1cccc2c1C(=O)c1c(O)c3c(c(O)c1C2=O)C[C@@](O)(C(=O)CO)C[C@@H]3O[C@H]1C[C@H](N)[C@@H](O)[C@H](C)O1 [Epirubicin HCl] | 59.5 |
| CC(=O)[C@]1(O)Cc2c(O)c3c(c(O)c2[C@@H](O[C@H]2C[C@H](N)[C@H](O)[C@H](C)O2)C1)C(=O)c1ccccc1C3=O [Idarubicin HCl] | 60.3 |
| COc1cccc2c1C(=O)c1c(O)c3c(c(O)c1C2=O)C[C@@](O)(C(C)=O)C[C@@H]3O[C@H]1C[C@H](N)[C@H](O)[C@H](C)O1 [Daunorubicin HCl (Daunomycin HCl)] | 59.9 |
| CC(C)C(=O)SCCCCCCC(=O)Nc1nc(-c2ccccc2)cs1 | 117 |
| CCCCCCN(CCCCCC)C(=O)Cc1c(-c2ccc(Cl)cc2)[nH]c2ccc(Cl)cc12 | 104 |
| Cc1ccc(CC2(O)CCN(CCOc3ccc(O)cc3)CC2)cc1 | 108 |
| COc1cc(C#N)ccc1S(=O)(=O)Nc1ccc2c(c1)cc(C)c(=O)n2C | 109 |
| COc1ccc(CCN(C)CCCOc2ccc(S(=O)(=O)c3c(C(C)C)c4ccccc4n3C)cc2)cc1OC | 110 |
| Clc1cc2c(NC3CCCC3)nnc(-c3ccncc3)c2cc1Cl | 114 |
| Cc1cnc(Nc2ccc(OCCN3CCCC3)cc2)nc1Nc1cccc(S(=O)(=O)NC(C)(C)C)c1 | 82.6 and 66.4 |
| CCN(CC)CCOc1ccc(Nc2ncc3cc(-c4c(Cl)cccc4Cl)c(=O)n(C)c3n2)cc1 | 53.6 |
| CSc1cccc(Nc2ncc3cc(-c4c(Cl)cccc4Cl)c(=O)n(C)c3n2)c1 | 116 |
| Cc1ccc(S(=O)(=O)C=CC#N)cc1 | 65.3 |
| O=C1Nc2ccc(-c3cccnc3)cc2/C1=C/c1ccc[nH]1 [JAK3 Inhibitor VI] | 90 |
| N=C(N)c1ccc(N2CCN(C3CCN(CC(=O)O)CC3)CC2)cc1 | 99.3 |
| NCC1CCC(C(=O)N[C@@H](Cc2ccccc2)C(=O)Nc2ccc(CC(=O)O)cc2)CC1 (some centres not stated) | 97.5 |
| NC[C@H]1CC[C@H](C(=O)O)CC1 [Tranexamic acid] | 47 |
| CC1(C)CCC(C)(C)c2cc(C(=O)Nc3ccc(C(=O)O)cc3)ccc21 | 105 and 99.6 |
| CN(CCc1ccc(Cl)c(Cl)c1)CC(O)COc1ccc(NS(C)(=O)=O)cc1 (configuration not stated) | 102 and 107 |
| N#Cc1ccc(NC(=O)Nc2ccccc2Br)c2n[nH]nc12 | 104 |

| Structure (SMILES) | mean cytoplasmic OPP incorporation |
| --- | --- |
| CC(C)CC(=O)Nc1n[nH]c2c1CN(C(=O)C1CCN(C)CC1)C2(C)C | 65.9 |
| Cc1nc(Nc2n[nH]c3c2CN(C(=O)N[C@H](CN(C)C)c2ccccc2)C3(C)C)c2sccc2n1 | 45.5 |
| CSc1nc(NC2CCCC2)c([N+](=O)[O-])c(NC2CCCC2)n1 | 101 |
| COC(C)(C)CCCC(C)C/C=C/C(C)=C/C(=O)O (configuration not stated) [Methoprene acid] | 99.2 |
| CC(=O)OCOC(c1cc([N+](=O)[O-])ccc1Oc1ccc(Br)cc1)P(=O)(OCOC(C)=O)OCOC(C)=O (configuration not stated) | 101 |
| CC(C)N1Cc2cc(S(C)(=O)=O)ccc2N(CCN2CC=C(c3c[nH]c4cc(F)ccc34)CC2)S1(=O)=O | 106 |
| CC(C)[C@H]1c2ccc(F)cc2CC[C@@]1(CCN(C)CCCc1nc2ccccc2[nH]1)OC(=O)C1CC1 [NNC 55-0396 dihydrochloride] | 55.5 |
| COCC(=O)O[C@]1(CCN(C)CCCc2nc3ccccc3[nH]2)CCc2cc(F)ccc2[C@@H]1C(C)C [Mibefradil dihydrochloride] | 116 |
| N#Cc1ccc(NCCNCC(=O)N2CCC[C@H]2C#N)nc1 [NVP DPP 728 dihydrochloride] | 90.3 |
| COc1ccc(CCN(C)CCCN2CCc3cc(OC)c(OC)cc3CC2=O)cc1OC [Zatebradine hydrochloride] | 107 |
| COc1cc(N)c(Cl)cc1C(=O)OCCCN1CCCCC1 | 104 |
| O=C(O)c1ccc(N2C(=O)C(=Cc3ccccc3)SC2=S)cc1 | 102 |
| O=C(NCCN1CCOCC1)c1ccc(Cl)cc1 [Moclobemide] | 91.9 |
| O=C1C(Cl)=C(NCCN2CCOCC2)C(=O)c2ncccc21 | 31 |
| Cc1cc(-c2ccccc2)nnc1NCCN1CCOCC1 [Minaprine dihydrochloride] | 99.4 |
| Cl/C(=C\n1cncn1)c1ccc(Cl)cc1Cl [Loreclezole hydrochloride] | 98.7 |
| Cc1oc(S(=O)(=O)N2CCCCC2)cc1NC(=O)Nc1ccccc1 | 102 |
| COc1ccccc1N1CCN(CCCCNC(=O)c2ccc3ccccc3c2)CC1 | 112 |
| O=C(NCCCCN1CCN(c2cccc(Cl)c2Cl)CC1)c1ccc2c(c1)Cc1ccccc1-2 | 107 |
| Cc1cn(CCN2CCN(c3ccccc3-c3cc(C#N)cc(C(=O)NCCCN4CCCC4)c3)CC2)c2ccccc12 | 30.6 |
| CC(C)=CCC/C(C)=C/CC/C(C)=C/CSCC(=O)O [Farnesylthioacetic acid] | 96.1 |

| Structure (SMILES) | mean cytoplasmic OPP incorporation |
| --- | --- |
| CSCC[C@H](NC=O)C(=O)N[C@@H](CC(=O)O)C(=O)NCC(=O)N[C@@H](CS)C(=O)N[C@@H](CCC(=O)O)C(=O)N[C@@H](CC(C)C)C(=O)O | 103 |
| CC(=O)N1CCN(C)CC1 [1-Acetyl-4-methylpiperazine hydrochloride] | 99.1 |
| Cc1ccc([N+](=O)[O-])cc1S(=O)(=O)N(C)C | 94.1 |
| Cc1ccc([N+](=O)[O-])cc1S(=O)(=O)N(C)/N=C/c1cnc2ccc(Br)cn12 | 44.3 |
| Cn1cccc1/C=C1\C(=O)NC(=O)c2ccccc21 | 89.4 |
| CC(C)Oc1cc(Nc2nc(N[C@@H](C)c3ccc(F)cn3)ncc2Cl)n[nH]1 | 110 |
| Cc1cc(Nc2ncc(Cl)c(Nc3ccccc3S(=O)(=O)C(C)C)n2)c(OC(C)C)cc1C1CCNCC1 [Ceritinib (LDK378)] | 25.4 |
| O=C1c2ccccc2C(=O)c2c1ccc(O)c2O [Alizarin] | 106 |
| O=C1C(SCCO)=C(SCCO)C(=O)c2ccccc21 | 71.3 and 55.3 |
| O=C1c2ccccc2-c2nc3nonc3nc21 | 81.3 |
| O=[N+]([O-])c1ccc(Oc2ccc(Br)cc2)c(C(O)P(=O)(O)O)c1 (configuration not stated) | 95.9 |
| COC(=O)C(Cc1ccc(OCCn2c(=O)sc3cc(C(=O)c4ccccc4)ccc32)cc1)C(=O)OC | 105 |
| CC(=O)OC[C@H]1O[C@@H]([S-])[C@H](OC(C)=O)[C@@H](OC(C)=O)[C@@H]1OC(C)=O.CCP(CC)CC.[Au+] [Auranofin] | 10.4 |
| CCCCc1nc2ccn(Cc3cccs3)c(=O)c2n1Cc1ccc(-c2ccccc2-c2nn[nH]n2)cc1 | 104 |
| COc1cc(-c2cn(C)c(=O)c3cnccc23)c(OC)cc1CN(C)C | 95.8 |
| c1ccc(-c2n[nH]c3c2oc2ccccc23)cc1 | 87.3 |
| Cc1[nH]c(=O)c(C#N)cc1-c1ccncc1 [Milrinone] | 94.4 |
| O=C1NC(=O)/C(=C/c2ccc3nccc(-c4ccncc4)c3c2)S1 | 90.1 |
| O=C1NCCc2[nH]c(-c3ccncc3)cc21 | 49.9 ± 13 |
